Test results taken from PubChem BioAssay.

Test: P. aeruginosa biofilm formation inhibitors, primary screen, PAO1 strain, BacTiter-Glo luminescence, LB-PBS (AID 1144)
Conditions: 12 h, higher = more signal; call rule not given here

z-score, inactive:
CCC#CCN(Cc1ccccc1Br)[C@H](/C=C/C1CC1)[C@@H](O)Cc1ccccc1 -1.23
CCCCN1CC=CC23O[C@@H]4/C=C\CCCOC(=O)C4[C@H]2C(=O)N(CCO)[C@@H]3C1=O (stereo partly specified) -1.29
C=CCNC(=O)[C@@H]1[C@H]2C(=O)O[C@H](c3ccccc3)[C@H](c3ccccc3)N2[C@H](c2ccccc2OCCO)[C@@]12C(=O)N(C(=O)OCCOC)c1ccc(C#CC3(O)CCCCCC3)cc12 -0.0868
O=C(C1N=C(c2ccc(OCCCO)cc2)N(c2ccccc2)O1)N1CCCCC1 (stereo unspecified) 1.52
CN(C)CCCCCCNC(=O)[C@@H]1C[C@@H]2C(=O)N3CCC[C@H]3C(=O)N2[C@@H]1c1cccc(OCCO)c1 0.15
COC(=O)[C@@]1(Cc2ccccc2)[C@H]2c3cc(C(=O)N(C)C)n(Cc4ccc(C)o4)c3C[C@H]2CN1C(=O)c1ccccc1 -0.142
O[C@@H](Cc1ccccc1)[C@@H](/C=C/C1CC1)N(CC#Cc1ccccc1)Cc1ccccc1Br 0.357
COCC(=C=CC[C@H](O)c1ccc(OCCO)cc1)CCO 0.163
NCCCCCNC(=O)[C@H]1C[C@H]2C(=O)N3CCC[C@H]3C(=O)N2[C@H]1c1cccc(OCCO)c1 0.294
CCCC[C@@H]1C[C@H]1[C@@H](NC(=O)c1cccs1)c1ccccc1C(F)(F)F -1.3
CCOC(=O)C[C@H]1[C@H](OC(=O)Cc2ccc3c(c2)OCO3)[C@@H](NC(=O)C2CCCCC2)c2cc(OCCCO)ccc2N1C(=O)c1ccccc1 -1.38
COc1cc(C(O)C2C=CC3C(=O)N(C)C(=O)C3N2Nc2ccccc2)cc(OC)c1OC (stereo unspecified) -0.426
COc1ccc([Si](C)(C)[C@@H]2[C@@H](CC(=O)N3Cc4ccccc4C[C@H]3CO)O[C@]3(C(=O)N(Cc4ccc(N5C(=O)c6cccc7cccc5c67)cc4)c4ccccc43)[C@H]2C)cc1 -0.334
C=CCC(OC(C)=O)[C@@H]1[C@@H](N(Cc2ccc(-c3cccc(C(F)(F)F)c3)o2)C(=O)c2ccc(-c3ccccc3)cc2)c2cc(OCCCO)ccc2N1C(=O)Cc1ccc2ccccc2c1 (stereo partly specified) -0.184
C=CCNC(=O)[C@H]1[C@@H]2C(=O)O[C@@H](c3ccccc3)[C@@H](c3ccccc3)N2[C@@H](c2ccccc2OCCO)[C@]12C(=O)N(C(=O)OCCOC)c1ccc(C#CC3(O)CCCCCC3)cc12 -0.717
COc1ccc([Si](C)(C)[C@@H]2[C@@H](CCO)O[C@]3(C(=O)N(Cc4cccc(NC(=O)[C@H](C)O)c4)c4ccccc43)[C@H]2C)cc1 -1.07
CCCCC[C@H]1OC[C@@]23C=C(Br)[C@@H](CC12)[C@@]1(CO1)C3=O (stereo partly specified) 0.931
C=CCN1Cc2ccccc2[C@@H]2OC(c3ccc(OCCCO)cc3)=N[C@]2(CC=C)C1=O 0.0166
Cc1ccc(NN2C(C(O)c3c(F)cccc3Cl)C=CC3C(=O)N(C4CCCCC4)C(=O)C32)cc1 (stereo unspecified) -0.933
CCCCC(CC)C(O)C1C=CC2C(=O)N(c3ccccc3)C(=O)C2N1Nc1ccc(C#N)cc1 (stereo unspecified) -1.55
NC(=O)[C@H]1[C@@H]2C(=O)O[C@@H](c3ccccc3)[C@@H](c3ccccc3)N2[C@@H](c2ccc(OCCO)cc2)[C@]12C(=O)Nc1ccc(C#CCCO)cc12 -0.311
CCC1=C2CN(Cc3ccccc3)[C@@H](C(=O)Cc3ccccc3)C2C=CCC1 (stereo partly specified) 0.0518
[N-]=[N+]=Nc1ccccc1C[C@]1(C(=O)NCC(O)CO)COC(c2ccc(OCCCO)cc2)=N1 (stereo partly specified) -0.3
CCCC=C(CCC)[C@@H](NP(=O)(c1ccccc1)c1ccccc1)c1ccc(-c2ccccc2)cc1 0.892
CCOC(=O)C[C@H]1[C@H](OC(=O)c2ccc(C(=O)c3ccccc3)cc2)[C@@H](NC(=O)c2ccc(-c3ccccc3)cc2)c2cc(OCCCO)ccc2N1C(=O)Cc1ccc(OC)cc1 -0.271
CO[C@H]1O[C@H](CO)[C@@H](OC(=O)CCc2ccccc2)[C@@H]2OC(=O)[C@@H](Cc3ccccc3)C/C=C/C[C@H](Cc3ccccc3)C(=O)O[C@@H]12 -0.605
CCOC(=O)C1=C[C@@H](c2ccccc2)N(S(=O)(=O)c2ccc(C)cc2)[C@H]1c1ccc(OC)cc1 0.173
[N-]=[N+]=Nc1ccccc1C[C@]1(C(=O)NCCN2CCOCC2)COC(c2ccc(OCCCO)cc2)=N1 0.783
COc1ccc([Si](C)(C)[C@H]2[C@H](CC(=O)N3Cc4ccccc4C[C@H]3CO)O[C@@]3(C(=O)N(Cc4ccc(N5CCOC5=O)cc4)c4ccccc43)[C@@H]2C)cc1 -0.3
CS(=O)(=O)CCOC(=O)C1=CC(c2ccc(CO)cc2)=CC(C2CC2)N(Cc2sc3ccccc3c2Cl)C=C1C(=O)OCCS(C)(=O)=O (stereo unspecified) -1.49
CCCCNC(=O)c1ccc(C#CC(C)(C)C)c(OC(C)=O)c1 -0.245
O=C1C2C=CC(C(O)c3ccco3)N(Nc3ccccc3F)C2C(=O)N1c1ccccc1 (stereo unspecified) -0.853
COc1cc(NN2C(C(O)c3ccco3)C=CC3C(=O)N(C)C(=O)C32)cc(OC)c1OC (stereo unspecified) 0.184
COC(=O)[C@@]1(Cc2ccc(F)cc2)[C@H]2c3cc(C(=O)N(C)C)n(CCc4ccc(OC)c(Br)c4)c3C[C@H]2CN1C(=O)c1ccccc1 0.167
CC(C)[Si](C#CCCCC#N)(O[C@H](c1ccccc1)c1cn(Cc2ccccc2)nn1)C(C)C -0.319
COCCOC(=O)N1C(=O)[C@@]2(c3cc(C#CC4(O)CCCCCC4)ccc31)[C@H](C(=O)Nc1nc3ccccc3s1)[C@H]1C(=O)O[C@H](c3ccccc3)[C@H](c3ccccc3)N1[C@@H]2c1ccc(O)cc1 -0.374
